Data reported in PubChem BioAssay (NCATS).
Results filed as inconclusive are left out. Entries that show only a call come without a potency. The source made the active and inactive calls. Calls follow the shape of the dose curve; as a rule, active = well fitted curve in the direction sought with a large enough effect; inconclusive = small, poorly fitted or top-dose-only effect, or another doubt; inactive = no such curve, though single readings can be large; an effect the other way counts as inactive or inconclusive. Positions of bridges follow the written chain, without caps; N, C: chain ends. Non-standard residues stand in square brackets, D forms with d. Residues, ends and D or L forms follow the SMILES beside them. ξ: configuration not given here. *: point of attachment. Octanoyl(6-Me) = CCC(C)CCCCC(=O)*; ξThr(3R) = C[C@@H](O)C(N)C(=O)O; dDab = NCC[C@@H](N)C(=O)O; Dab = NCC[C@H](N)C(=O)O

Key:
[1] = qHTS of pediatric cancer cell lines to identify multiple opportunities for drug repurposing: Primary screen for BT-37 cells (AID 1347094); also: potency is read from the fitted curve at half-maximal effect
Summary of the method: (§1)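 Cells seeded at 500-1,000 cells/well in growth media, rested 5 hours at 37 degrees C, 5% CO2, then dosed; MIPE compounds at 11-point (from 0.78 nM) and NPC at 8-point (from 0.59 nM) final concentrations. Viability by CellTiter-Glo luminescence after 48 hours.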

[2] = qHTS of pediatric cancer cell lines to identify multiple opportunities for drug repurposing: Primary screen for U-2 OS cells (AID 1347096); also: nearly all actives have a fitted effect of over 50% in size; also: potency is read from the fitted curve at half-maximal effect
Summary of the method: (§2)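 Cells (500-1,000/well) in growth media were settled 5 h at 37 degrees C, then given compounds for 48 h. Viability was read as CellTiter-Glo luminescence. Primary runs used MIPE at 11 points (0.78 nM-46 µM) and NPC at 8 points (0.59 nM-46 µM); follow-ups used 11 points.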

[3] = qHTS of pediatric cancer cell lines to identify multiple opportunities for drug repurposing: Primary screen for Saos-2 cells (AID 1347097); also: nearly all actives have a fitted effect of over 40% in size; also: potency is read from the fitted curve at half-maximal effect
Summary of the method: as §1

[4] = qHTS of pediatric cancer cell lines to identify multiple opportunities for drug repurposing: Primary screen for SK-N-SH cells (AID 1347098); also: nearly all actives have a fitted effect of over 65% in size; also: potency is read from the fitted curve at half-maximal effect
Summary of the method: (§3)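 Cells (500-1,000/well) rested 5 h, then received compounds for 48 h; metabolically active cells were measured by CellTiter-Glo luminescence. Final concentrations spanned up to 46 µM (MIPE, 11-point) or 0.59 nM-46 µM (NPC, 8-point) in primary screens, 11-point in follow-ups.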

[5] = qHTS of pediatric cancer cell lines to identify multiple opportunities for drug repurposing: Primary screen for NB1643 cells (AID 1347099); also: nearly all actives have a fitted effect of over 50% in size; also: potency is read from the fitted curve at half-maximal effect
Summary of the method: as §1

[6] = qHTS of pediatric cancer cell lines to identify multiple opportunities for drug repurposing: Primary screen for LAN-5 cells (AID 1347100); also: potency is read from the fitted curve at half-maximal effect
Summary of the method: as §2

[7] = qHTS of pediatric cancer cell lines to identify multiple opportunities for drug repurposing: Primary screen for BT-12 cells (AID 1347101); also: nearly all actives have a fitted effect of over 25% in size; also: potency is read from the fitted curve at half-maximal effect
Summary of the method: as §3

[8] = qHTS of pediatric cancer cell lines to identify multiple opportunities for drug repurposing: Primary screen for RD cells (AID 1347104); also: nearly all actives have a fitted effect of over 55% in size; also: potency is read from the fitted curve at half-maximal effect
Summary of the method: as §1

[9] = qHTS of pediatric cancer cell lines to identify multiple opportunities for drug repurposing: Primary screen for MG 63 (6-TG R) cells (AID 1347105); also: nearly all actives have a fitted effect of over 50% in size; also: potency is read from the fitted curve at half-maximal effect
Summary of the method: as §1

[10] = qHTS of pediatric cancer cell lines to identify multiple opportunities for drug repurposing: Primary screen for Rh30 cells (AID 1347107); also: nearly all actives have a fitted effect of over 75% in size; also: potency is read from the fitted curve at half-maximal effect
Summary of the method: as §2

[11] = qHTS of pediatric cancer cell lines to identify multiple opportunities for drug repurposing: Primary screen for Rh41 cells (AID 1347108); also: nearly all actives have a fitted effect of over 70% in size; also: potency is read from the fitted curve at half-maximal effect
Summary of the method: as §1

[12] = qHTS of pediatric cancer cell lines to identify multiple opportunities for drug repurposing: Primary screen for OHS-50 cells (AID 1347103); also: nearly all actives have a fitted effect of over 40% in size; also: potency is read from the fitted curve at half-maximal effect
Summary of the method: as §3

[13] = qHTS of pediatric cancer cell lines to identify multiple opportunities for drug repurposing: Primary screen for control Hh wild type fibroblast cells (AID 1347106);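 also: series mostly up to about 46 µM; a drop in luminescence marks cytotoxicity and a rise apparent proliferation; nearly all actives have a fitted effect of over 55% in size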
Summary of the method: as §2

[14] = qHTS of pediatric cancer cell lines to identify multiple opportunities for drug repurposing: Primary screen for Rh18 cells (AID 1347102); also: nearly all actives have a fitted effect of over 65% in size; also: potency is read from the fitted curve at half-maximal effect
Summary of the method: as §2

[15] = qHTS of pediatric cancer cell lines to identify multiple opportunities for drug repurposing: Primary screen for NB-EBc1 cells (AID 1347095); also: potency is read from the fitted curve at half-maximal effect
Summary of the method: as §1

[16] = qHTS of pediatric cancer cell lines to identify multiple opportunities for drug repurposing: Confirmatory screen for SK-N-MC cells (AID 1347111);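 also: cells exposed to compound for 48 h before the readout; nearly all actives have a fitted effect of over 70% in size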; also: potency is read from the fitted curve at half-maximal effect
Summary of the method: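 Metabolically active cells were quantified by ATP-dependent luminescence (CellTiter-Glo, 15 min at room temperature) following 48 h treatment. Cells had been plated at 500-1,000 per well and settled for 5 h beforehand.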

[17] = qHTS of pediatric cancer cell lines to identify multiple opportunities for drug repurposing: Confirmatory screen for LAN-5 cells (AID 1347113); also: nearly all actives have a fitted effect of over 65% in size; also: potency is read from the fitted curve at half-maximal effect
Summary of the method: as §2

[18] = qHTS of pediatric cancer cell lines to identify multiple opportunities for drug repurposing: Confirmatory screen for NB1643 cells (AID 1347109); also: nearly all actives have a fitted effect of over 45% in size; also: potency is read from the fitted curve at half-maximal effect
Summary of the method: as §2

[19] = qHTS of pediatric cancer cell lines to identify multiple opportunities for drug repurposing: Confirmatory screen for A673 cells (AID 1347110);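 also: potency is read from the fitted curve at half-maximal effect; cells exposed to compound for 48 h before the viability read; nearly all actives have a fitted effect of over 65% in size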
Summary of the method: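 A673 cells seeded at 500-1,000 cells/well, rested 5 h, then dosed; primary MIPE 11-point (0.78 nM to 46 µM), NPC (0.59 nM to 46 µM); confirmatory 11-point. CellTiter-Glo luminescence after 48 h.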

[20] = qHTS of pediatric cancer cell lines to identify multiple opportunities for drug repurposing: Confirmatory screen for BT-12 cells (AID 1347112); also: potency is read from the fitted curve at half-maximal effect; nearly all actives have a fitted effect of over 55% in size
Summary of the method: as §2

| Structure (SMILES) | Potency [1] | Potency [2] | Potency [3] | Potency [4] | Potency [5] | Potency [6] | Potency [7] | Potency [8] | Potency [9] | Potency [10] | Potency [11] | Potency [12] | Potency [13] | Potency [14] | Potency [15] | Potency [16] | Potency [17] | Potency [18] | Potency [19] | Potency [20] |
| --- | --- | --- | --- | --- | --- | --- | --- | --- | --- | --- | --- | --- | --- | --- | --- | --- | --- | --- | --- | --- |
| O=c1[nH]c(=O)n([C@H]2C[C@@H](O)[C@@H](CO)O2)cc1F | 0.685 µM (active) | 18.7 µM (active) | 5.9 µM (active) | inactive | 14.8 µM (active) | 1.32 µM (active) | 6.11 µM (active) | 16.6 µM (active) | 18.7 µM (active) | 2.35 µM (active) | 1.48 µM (active) | – | – | – | – | – | – | – | – | – |
| Cc1cnn(C)c1C(=O)Nc1cc(Nc2ccc3c(C=Cc4ccccn4)n[nH]c3c2)ccc1F | 24.3 µM (active) | – | 20.9 µM (active) | – | 14.8 µM (active) | 14.8 µM (active) | 10.9 µM (active) | 18.7 µM (active) | – | – | – | 38.5 µM (active) | inactive | – | – | – | – | – | – | – |
| O=C(Nc1ccc(Oc2ccnc3[nH]ccc23)c(F)c1)c1cccn(-c2ccc(F)cc2)c1=O | inactive | inactive | 20.9 µM (active) | – | – | inactive | inactive | inactive | inactive | – | inactive | – | inactive | inactive | – | – | – | – | – | – |
| CCC(C)CCCCC(=O)N[C@@H](CCN)C(=O)NC(C(=O)N[C@H](CCN)C(=O)N[C@@H]1CCNC(=O)C([C@@H](C)O)NC(=O)[C@@H](CCN)NC(=O)[C@@H](CCN)NC(=O)[C@@H](CC(C)C)NC(=O)[C@H](Cc2ccccc2)NC(=O)[C@H](CCN)NC1=O)[C@@H](C)O (stereo partly drawn) ({Octanoyl(6-Me)}-[Dab][ξThr(3R)][dDab][dDab][Dab]F[dL][dDab][dDab][ξThr(3R)]; lactam 4-C) | inactive | – | inactive | – | inactive | – | inactive | inactive | inactive | inactive | inactive | inactive | inactive | inactive | – | – | – | – | – | – |
| COc1ccc(C(C)=O)c(O)c1 | – | inactive | 1.66 µM (active) | inactive | 5.26 µM (active) | inactive | 6.85 µM (active) | 16.6 µM (active) | inactive | – | – | – | inactive | inactive | inactive | inactive | inactive | – | – | – |
| COC(=O)C=CC(=O)OC | inactive | – | inactive | 15.2 µM (active) | 7.43 µM (active) | inactive | inactive | – | 0.235 µM (active) | inactive | 23.5 µM (active) | – | – | inactive | – | 3.29 µM (active) | – | – | – | – |
| CC(C=CC1=C(C)CCCC1(C)C)=CC=CC(C)=CC(=O)Nc1ccc(O)cc1 | – | 42.9 µM (active) | 27 µM (active) | 55.5 µM (active) | 17.1 µM (active) | 3.4 µM (active) | 12.5 µM (active) | 34 µM (active) | 27 µM (active) | 42.9 µM (active) | 7.62 µM (active) | 17.7 µM (active) | – | 42.9 µM (active) | 3.4 µM (active) | 2.4 µM (active) | 6.03 µM (active) | 42.7 µM (active) | 0.38 µM (active) | 24 µM (active) |
| COc1cc2ncnc(Nc3cccc(Br)c3)c2cc1OC | 24.3 µM (active) | – | 29.6 µM (active) | – | 7.43 µM (active) | – | – | 0.935 µM (active) | – | inactive | – | 15.3 µM (active) | inactive | – | – | 11.7 µM (active) | 16.5 µM (active) | 18.5 µM (active) | – | – |
| CC1(C)O[C@@H]2C[C@H]3[C@@H]4CCC5=CC(=O)C=C[C@]5(C)[C@@H]4[C@@H](O)C[C@]3(C)[C@]2(C(=O)CO)O1 | inactive | inactive | – | inactive | – | inactive | inactive | – | inactive | inactive | inactive | inactive | inactive | inactive | – | inactive | inactive | inactive | – | – |
| C[N+](C)([O-])CCNc1ccc(NCC[N+](C)(C)[O-])c2c1C(=O)c1c(O)ccc(O)c1C2=O | inactive | inactive | inactive | – | – | – | inactive | – | inactive | – | – | inactive | inactive | – | – | – | – | – | – | – |
| CC1(C)CC(O)CC(C)(C)N1[O] | inactive | – | inactive | inactive | inactive | inactive | inactive | inactive | inactive | inactive | inactive | – | inactive | inactive | – | – | – | – | – | – |
